{"source": "PubChem BioAssay (NCI)", "note": "Compounds without any hit were thinned out: in the full panel of roughly 83,000, 20% have a hit.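 Negative percent growth values reflect cell death: -40 means 40% of the cells present at the start died, and -100 means all died.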 The source made the active and inactive calls. The calls were made as follows: active = growth percent below 10; inactive = the rest."}
{"test_system": "HL-60(TB) leukemia", "assay": "NCI-60 one-dose screen, 48 h (100 = growth as untreated, 0 = no growth, -100 = all killed)", "settings": "10 µM unless noted"}
{"smiles": "O=c1cc(Cl)[nH]c(=O)[nH]1", "growth": "91.7% (inactive)"}
{"smiles": "COc1ccc(/C(=C\\c2cc(OC)c(OC)c(OC)c2)C(=O)N2CCCNCC2)cc1", "growth": "96.4% (inactive)"}
{"smiles": "CCCCCN1C=C/C(=C\\C(=O)N2CCCc3ccccc32)c2ccccc21", "growth": "54.8% (inactive)"}
{"smiles": "C(=C\\c1n(Cc2ccc3ccccc3c2)c(-c2ccccc2)c(-c2ccccc2)[n+]1Cc1ccc2ccccc2c1)/c1ccccc1", "growth": "-42% (active)"}
{"smiles": "O=C(CCc1nnc(SCc2ccccc2)s1)c1nc2ccccc2[nH]1", "growth": "92.3% (inactive)"}
{"smiles": "Cc1cc(N/N=C/c2nc(-c3ccc(Br)cc3)oc2C)c2cc(Br)ccc2n1", "growth": "18.9% (inactive)"}
{"smiles": "CC1=C(Cl)C(=O)c2cc(C)ccc2C1=O", "growth": "117% (inactive)"}
{"smiles": "COc1ccc(-c2cc(-c3ccccc3)nc(N3CCN(CCNc4ccnc5cc(Cl)ccc45)CC3)n2)cc1", "growth": "-39.8% (active)"}
{"smiles": "O=C1/C(=C/c2cn(-c3ccccc3)nc2-c2ccccc2)SC(=S)N1CCc1ccccc1", "growth": "102% (inactive)"}
{"smiles": "COc1cc(C2CC(c3ccc(Nc4nc(NCCO)nc(NCCO)n4)cc3)=NN2c2cc(Cl)cc(Cl)c2)cc(OC)c1OC", "note": "(stereo not given)", "growth": "-5.04% (active)"}
{"smiles": "CCCCCCCN(CCCCCCC)C(=N)c1ccc(OC)c2ccccc12", "growth": "-66.4% (active)"}
{"smiles": "O=C(NCO)c1ccccc1", "growth": "94.4% (inactive)"}
{"smiles": "Cc1csc2ccc(Cl)cc12", "growth": "110% (inactive)"}
{"smiles": "N#C/C(=C\\c1ccc(Br)cc1)n1nnc2c(F)cccc21", "growth": "0.171% (active)"}
{"smiles": "CC(=O)Nc1ccc(S(=O)(=O)N2C(=O)CCC2C(=O)Nc2ccc(Br)cc2)cc1", "note": "(stereo not given)", "growth": "15.5% (inactive)"}
{"smiles": "Cn1cc(-c2nc(-c3c[nH]c4ncccc34)cs2)c2cc(Cl)ccc21", "growth": "55.8% (inactive)"}
{"smiles": "Fc1cccc(COc2ccc(Nc3ncnc4onc(-c5ccccc5)c34)cc2)c1", "growth": "7.34% (active)"}
{"smiles": "COc1cc2c(cc1OC)[C@H](C(=O)O)[C@@H](c1ccc(OC(C)C)c(OC)c1)N(C)C2=O", "growth": "94.9% (inactive)"}
{"smiles": "O=C1/C(=C/c2ccc([N+](=O)[O-])o2)Oc2ccc(Cl)cc21", "growth": "-21.3% (active)"}
{"smiles": "Nc1ccc(Cl)c(S(=O)(=O)O)c1", "growth": "90.5% (inactive)"}
{"smiles": "C=C[C@@H]1C[C@@H]2Cc3ccccc3N1O2", "growth": "-12.8% (active)"}
{"smiles": "COc1ccc(-c2cc3c(OC)c(OC)c(OC)cc3oc2=O)cc1", "growth": "36.5% (inactive)"}
{"smiles": "CC1CCN(C(=O)CCCl)c2ccccc21", "note": "(stereo not given)", "growth": "112% (inactive)"}
{"smiles": "O=C(CSc1nc(-c2ccccc2)cc(=O)[nH]1)Nc1nc(-c2ccccc2)cs1", "growth": "95.7% (inactive)"}
{"smiles": "CC(C)OC(=O)c1ccc([N+](=O)[O-])cc1", "growth": "121% (inactive)"}
{"smiles": "COc1cc(/C=C/C(=O)c2ccc(NC(=O)CSc3nnc(-c4cc(-c5ccccc5)nc5ccccc45)n3-c3ccccc3)cc2)cc(OC)c1OC", "growth": "84.9% (inactive)"}
{"smiles": "COc1ccccc1Cn1cc2c(c1)-c1oncc1CC2", "growth": "1.41% (active)"}
{"smiles": "CCN1CCN(c2nc3ccccc3c3c(=O)c4cc(F)ccc4sc23)CC1", "growth": "104% (inactive)"}
{"smiles": "CC(Sc1nc2sc3c(c2c(=O)n1-c1ccc(Cl)cc1)CCCC3)C(=O)Nc1nc(-c2ccc(Br)cc2)cs1", "note": "(stereo not given)", "growth": "98.6% (inactive)"}
{"smiles": "Cc1cc(C)n(-c2nnc3n2N=C(c2ccc(-c4ccccc4)cc2)CS3)n1", "growth": "7.07% (active)"}
{"smiles": "O=C(Nc1ccccc1)c1sc(-c2cccc(C(F)(F)F)c2)cc1O", "growth": "40.2% (inactive)"}
{"smiles": "c1coc2occoc=2o1", "growth": "102% (inactive)"}
{"smiles": "CC1SC(c2ccc(OCc3ccccc3)cc2)N(NC(=O)C(O)(c2ccccc2)c2ccccc2)C1=O", "note": "(stereo not given)", "growth": "14.5% (inactive)"}
{"smiles": "N#C/C(C(=O)c1ccccc1)=C1/C(=O)Nc2ccc(Br)cc21", "growth": "146% (inactive)"}
{"smiles": "O=C(CNc1nnc(-c2ccc(Cl)cc2)o1)Nc1ccc(-c2nc3ccccc3s2)cc1", "growth": "93.7% (inactive)"}
{"smiles": "Cc1ccc(O)c(NC(=O)c2cccc(Nc3ccnc(C(F)(F)F)c3)c2)c1", "growth": "-11.8% (active)"}
{"smiles": "Cc1ccccc1N1C(=O)c2cc(S(N)(=O)=O)c(Cl)cc2NC1C", "note": "(stereo not given)", "growth": "87.9% (inactive)"}
{"smiles": "COc1ccc(-c2nc(-c3nc4cc(Cl)c(F)cc4[nH]3)c3ccccn23)cc1", "growth": "46.4% (inactive)"}
{"smiles": "CCN(CC)Cc1cc(Nc2ccnc3cc(Cl)ccc23)cc(-c2ccc(Cl)cc2)c1O", "growth": "51.3% (inactive)"}
{"smiles": "COc1cccc(Cc2cc(-c3ccccc3)nn(CC(=O)c3ccccc3)c2=O)c1", "growth": "69.4% (inactive)"}
